# Results taken from article PMC7862700, “An all-to-all approach to the identification of sequence-specific readers for epigenetic DNA modifications on cytosine”.
# How the values were obtained:
# Test in all cases: DAPPL (digital affinity profiling via proximity ligation, sequencing); 10 mM Tris-HCl pH 7.5, 50 mM NaCl, 1 mM DTT, 4% glycerol, room temperature, 30 min; GST-TFs on glutathione beads, 16-mer random dsDNA library, 0.1% formaldehyde crosslink after washing; high values mean tight binding
# FLI1 = target: T1, FLI1 (Homo sapiens, UniProt Q01543 1-452); details: protein: recombinant; tags: N-terminal GST; dsDNA, one strand shown
# T1 sequence: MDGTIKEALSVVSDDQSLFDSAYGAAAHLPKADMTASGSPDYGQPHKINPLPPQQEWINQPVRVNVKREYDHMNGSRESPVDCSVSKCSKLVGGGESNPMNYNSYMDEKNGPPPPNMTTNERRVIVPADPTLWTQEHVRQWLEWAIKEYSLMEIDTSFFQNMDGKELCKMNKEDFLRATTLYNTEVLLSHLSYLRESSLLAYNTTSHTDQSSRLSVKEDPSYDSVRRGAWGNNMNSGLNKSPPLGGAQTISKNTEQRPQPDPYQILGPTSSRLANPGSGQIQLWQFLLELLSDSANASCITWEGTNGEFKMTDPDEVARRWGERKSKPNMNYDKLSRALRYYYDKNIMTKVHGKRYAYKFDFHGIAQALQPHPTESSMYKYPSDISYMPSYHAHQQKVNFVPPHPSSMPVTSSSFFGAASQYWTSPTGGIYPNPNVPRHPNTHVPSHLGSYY
# In short: (§1)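 Human transcription factors fused to GST were expressed in yeast, captured on glutathione beads, given DNA barcodes and pooled with a GST-only negative control. Pools were incubated with 200 nmole of a 16-mer random double-stranded DNA library in Tris/NaCl/DTT/glycerol buffer at room temperature for 30 min. They were then washed, crosslinked with 0.1% formaldehyde, proximity-ligated (BsaI/T4 ligase, 1 h, 37 °C), PCR-amplified and sequenced on an Illumina NextSeq500. Binding signal is each 6-mer's read frequency for a factor divided by its frequency for the GST control.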
# ELK1 = target: T2, ELK1 (Homo sapiens, UniProt P19419 1-428); details: protein: recombinant; tags: N-terminal GST; dsDNA, one strand shown
# T2 sequence: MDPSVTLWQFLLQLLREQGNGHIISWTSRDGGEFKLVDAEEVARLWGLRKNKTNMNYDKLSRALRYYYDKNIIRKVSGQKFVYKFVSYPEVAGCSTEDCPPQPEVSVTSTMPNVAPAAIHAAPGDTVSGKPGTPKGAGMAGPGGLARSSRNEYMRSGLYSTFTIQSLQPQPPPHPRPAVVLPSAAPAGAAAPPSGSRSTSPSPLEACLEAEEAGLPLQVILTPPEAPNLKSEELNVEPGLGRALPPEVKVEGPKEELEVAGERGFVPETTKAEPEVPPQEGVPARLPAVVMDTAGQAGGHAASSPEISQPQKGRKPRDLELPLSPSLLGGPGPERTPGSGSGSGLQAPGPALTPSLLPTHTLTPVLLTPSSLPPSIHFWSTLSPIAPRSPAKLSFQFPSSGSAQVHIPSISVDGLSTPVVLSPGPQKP
# In short: as §1
# GABPA = target: T3, GABPA (Homo sapiens, UniProt Q06546 1-454); details: protein: recombinant; tags: N-terminal GST; dsDNA, one strand shown
# T3 sequence: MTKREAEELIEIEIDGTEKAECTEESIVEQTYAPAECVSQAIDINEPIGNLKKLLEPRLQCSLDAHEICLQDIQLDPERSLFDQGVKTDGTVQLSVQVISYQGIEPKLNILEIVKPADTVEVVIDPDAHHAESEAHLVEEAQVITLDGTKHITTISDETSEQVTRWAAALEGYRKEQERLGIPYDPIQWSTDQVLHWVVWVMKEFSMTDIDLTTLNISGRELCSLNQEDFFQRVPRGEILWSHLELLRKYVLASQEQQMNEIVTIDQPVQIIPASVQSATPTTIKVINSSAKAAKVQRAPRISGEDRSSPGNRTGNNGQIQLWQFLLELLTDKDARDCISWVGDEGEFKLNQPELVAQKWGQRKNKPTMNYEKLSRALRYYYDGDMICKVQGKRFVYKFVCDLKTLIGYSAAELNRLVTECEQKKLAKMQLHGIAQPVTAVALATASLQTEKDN
# In short: as §1
# ERG = target: T4, ERG (Homo sapiens, UniProt P11308 1-479); details: protein: recombinant; tags: N-terminal GST; dsDNA, one strand shown
# T4 sequence: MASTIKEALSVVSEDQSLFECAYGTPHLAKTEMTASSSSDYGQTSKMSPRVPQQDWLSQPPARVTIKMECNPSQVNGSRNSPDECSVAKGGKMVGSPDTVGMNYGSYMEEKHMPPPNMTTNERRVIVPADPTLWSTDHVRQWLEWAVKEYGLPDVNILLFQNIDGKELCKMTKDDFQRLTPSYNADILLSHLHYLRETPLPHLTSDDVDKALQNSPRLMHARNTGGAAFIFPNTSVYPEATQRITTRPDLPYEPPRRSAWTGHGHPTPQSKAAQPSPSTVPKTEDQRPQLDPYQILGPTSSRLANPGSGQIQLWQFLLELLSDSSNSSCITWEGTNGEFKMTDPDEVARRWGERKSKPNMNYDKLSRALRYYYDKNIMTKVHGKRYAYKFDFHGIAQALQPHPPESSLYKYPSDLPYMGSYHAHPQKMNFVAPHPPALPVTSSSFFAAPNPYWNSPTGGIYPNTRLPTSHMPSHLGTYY
# In short: as §1
# ELF1 = ELF1 (Homo sapiens, UniProt P32519 1-619); details: protein: recombinant; tags: N-terminal GST; dsDNA, one strand shown
# In short: as §1
# EHF = target: T5, EHF (Homo sapiens, UniProt Q9NZC4 1-300); details: protein: recombinant; tags: N-terminal GST; dsDNA, one strand shown
# T5 sequence: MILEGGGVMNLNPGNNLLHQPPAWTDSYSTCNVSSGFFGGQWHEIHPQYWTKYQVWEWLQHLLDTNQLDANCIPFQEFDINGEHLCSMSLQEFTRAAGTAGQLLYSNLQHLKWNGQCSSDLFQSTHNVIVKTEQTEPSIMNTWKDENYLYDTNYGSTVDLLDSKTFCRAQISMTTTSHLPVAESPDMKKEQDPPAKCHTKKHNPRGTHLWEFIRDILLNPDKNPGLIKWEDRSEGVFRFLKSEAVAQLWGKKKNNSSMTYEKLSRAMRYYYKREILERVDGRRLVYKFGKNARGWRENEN
# In short: as §1
# SPI1 = SPI1 (Homo sapiens, UniProt P17947 1-270); details: protein: recombinant; tags: N-terminal GST; dsDNA, one strand shown
# In short: as §1
# SPIB = SPIB (Homo sapiens, UniProt Q01892 1-262); details: protein: recombinant; tags: N-terminal GST; dsDNA, one strand shown
# In short: as §1
# ELK3 = target: T6, ELK3 (Homo sapiens, UniProt P41970 1-407); details: protein: recombinant; tags: N-terminal GST; dsDNA, one strand shown
# T6 sequence: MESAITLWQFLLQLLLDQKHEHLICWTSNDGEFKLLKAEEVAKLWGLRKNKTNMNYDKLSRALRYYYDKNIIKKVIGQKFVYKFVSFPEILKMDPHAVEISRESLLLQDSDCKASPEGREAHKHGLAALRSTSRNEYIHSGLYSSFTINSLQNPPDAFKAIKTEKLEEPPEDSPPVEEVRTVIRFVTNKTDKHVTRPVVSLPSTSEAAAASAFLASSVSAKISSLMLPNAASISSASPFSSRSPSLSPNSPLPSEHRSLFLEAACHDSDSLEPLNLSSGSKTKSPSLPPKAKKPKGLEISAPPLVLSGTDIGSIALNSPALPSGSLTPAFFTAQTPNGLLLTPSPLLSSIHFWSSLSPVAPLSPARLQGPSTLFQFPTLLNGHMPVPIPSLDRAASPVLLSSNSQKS
# In short: as §1
# FEV = target: T7, FEV (Homo sapiens, UniProt Q99581 1-238); details: protein: recombinant; tags: N-terminal GST; dsDNA, one strand shown
# T7 sequence: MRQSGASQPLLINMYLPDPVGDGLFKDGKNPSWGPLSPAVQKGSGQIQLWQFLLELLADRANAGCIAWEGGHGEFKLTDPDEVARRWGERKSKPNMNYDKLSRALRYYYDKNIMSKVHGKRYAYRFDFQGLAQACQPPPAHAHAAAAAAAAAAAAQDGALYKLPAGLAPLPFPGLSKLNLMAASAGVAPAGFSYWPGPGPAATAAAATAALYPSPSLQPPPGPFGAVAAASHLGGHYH
# In short: as §1
# ETV5 = ETV5 (Homo sapiens, UniProt P41161 1-510); details: protein: recombinant; tags: N-terminal GST; dsDNA, one strand shown
# In short: as §1
# HSF1 = HSF1 (Homo sapiens, UniProt Q00613 1-529); details: protein: recombinant; tags: N-terminal GST; chain copies: 3; dsDNA, one strand shown
# In short: as §1
# SPIC = target: T8, SPIC (Homo sapiens, UniProt Q8N5J4 1-248); details: protein: recombinant; tags: N-terminal GST; dsDNA, one strand shown
# T8 sequence: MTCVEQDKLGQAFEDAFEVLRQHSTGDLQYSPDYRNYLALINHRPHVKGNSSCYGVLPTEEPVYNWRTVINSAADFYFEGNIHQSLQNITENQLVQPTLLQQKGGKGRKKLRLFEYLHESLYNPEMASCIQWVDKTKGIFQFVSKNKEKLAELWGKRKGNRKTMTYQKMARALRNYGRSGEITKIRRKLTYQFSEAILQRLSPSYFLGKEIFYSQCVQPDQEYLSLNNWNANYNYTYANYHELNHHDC
# In short: as §1
# ELF4 = ELF4 (Homo sapiens, UniProt Q99607 1-663); details: protein: recombinant; tags: N-terminal GST; dsDNA, one strand shown
# In short: as §1
# ELK4 = target: T9, ELK4 (Homo sapiens, UniProt P28324-2 1-405); details: protein: recombinant; tags: N-terminal GST; dsDNA, one strand shown
# T9 sequence: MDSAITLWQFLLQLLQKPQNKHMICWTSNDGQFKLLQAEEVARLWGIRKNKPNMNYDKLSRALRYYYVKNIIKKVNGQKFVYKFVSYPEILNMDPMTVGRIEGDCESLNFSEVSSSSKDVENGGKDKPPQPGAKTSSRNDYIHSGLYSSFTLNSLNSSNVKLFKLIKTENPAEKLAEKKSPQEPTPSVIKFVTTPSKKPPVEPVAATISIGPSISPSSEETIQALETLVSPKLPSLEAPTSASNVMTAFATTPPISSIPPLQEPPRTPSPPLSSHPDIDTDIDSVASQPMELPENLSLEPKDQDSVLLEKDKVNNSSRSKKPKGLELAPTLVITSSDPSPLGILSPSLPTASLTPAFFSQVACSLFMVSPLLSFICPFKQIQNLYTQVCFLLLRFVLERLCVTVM
# In short: as §1
# ETV2 = target: T10, ETV2 (Homo sapiens, UniProt O00321 1-342); details: protein: recombinant; tags: N-terminal GST; dsDNA, one strand shown
# T10 sequence: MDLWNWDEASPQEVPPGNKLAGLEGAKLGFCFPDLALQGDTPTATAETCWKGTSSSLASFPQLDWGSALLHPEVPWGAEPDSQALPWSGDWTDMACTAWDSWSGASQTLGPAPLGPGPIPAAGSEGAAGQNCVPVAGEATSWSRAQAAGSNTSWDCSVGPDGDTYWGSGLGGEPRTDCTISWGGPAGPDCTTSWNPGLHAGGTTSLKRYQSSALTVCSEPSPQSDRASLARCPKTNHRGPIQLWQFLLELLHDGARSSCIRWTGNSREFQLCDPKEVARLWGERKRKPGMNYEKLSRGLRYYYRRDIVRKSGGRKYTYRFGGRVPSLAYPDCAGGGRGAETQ
# In short: as §1
# ELF3 = target: T11, ELF3 (Homo sapiens, UniProt P78545 1-371); details: protein: recombinant; tags: N-terminal GST; dsDNA, one strand shown
# T11 sequence: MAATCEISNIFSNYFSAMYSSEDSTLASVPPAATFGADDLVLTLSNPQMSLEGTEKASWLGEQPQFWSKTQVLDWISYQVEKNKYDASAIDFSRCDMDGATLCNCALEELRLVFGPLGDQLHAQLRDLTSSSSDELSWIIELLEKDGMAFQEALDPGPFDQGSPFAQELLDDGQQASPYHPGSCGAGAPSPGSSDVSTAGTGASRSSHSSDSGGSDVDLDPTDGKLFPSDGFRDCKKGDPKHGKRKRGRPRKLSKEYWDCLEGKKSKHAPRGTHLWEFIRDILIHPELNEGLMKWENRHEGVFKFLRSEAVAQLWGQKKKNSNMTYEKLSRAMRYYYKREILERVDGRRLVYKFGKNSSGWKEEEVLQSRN
# In short: as §1
# CRX = CRX (Homo sapiens, UniProt O43186 1-299); details: protein: recombinant; tags: N-terminal GST; dsDNA, one strand shown
# In short: as §1
# ETV1 = ETV1 (Homo sapiens, UniProt P50549 1-477); details: protein: recombinant; tags: N-terminal GST; dsDNA, one strand shown
# In short: as §1
# SPIB, sequence (Q01892 whole entry): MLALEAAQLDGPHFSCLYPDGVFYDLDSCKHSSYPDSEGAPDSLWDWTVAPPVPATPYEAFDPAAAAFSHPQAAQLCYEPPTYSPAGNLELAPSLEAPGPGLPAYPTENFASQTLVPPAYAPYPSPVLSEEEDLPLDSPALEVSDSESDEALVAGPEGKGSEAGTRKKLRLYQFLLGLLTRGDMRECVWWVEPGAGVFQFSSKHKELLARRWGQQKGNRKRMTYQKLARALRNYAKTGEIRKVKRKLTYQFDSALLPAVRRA
# ELF1, sequence (P32519 whole entry): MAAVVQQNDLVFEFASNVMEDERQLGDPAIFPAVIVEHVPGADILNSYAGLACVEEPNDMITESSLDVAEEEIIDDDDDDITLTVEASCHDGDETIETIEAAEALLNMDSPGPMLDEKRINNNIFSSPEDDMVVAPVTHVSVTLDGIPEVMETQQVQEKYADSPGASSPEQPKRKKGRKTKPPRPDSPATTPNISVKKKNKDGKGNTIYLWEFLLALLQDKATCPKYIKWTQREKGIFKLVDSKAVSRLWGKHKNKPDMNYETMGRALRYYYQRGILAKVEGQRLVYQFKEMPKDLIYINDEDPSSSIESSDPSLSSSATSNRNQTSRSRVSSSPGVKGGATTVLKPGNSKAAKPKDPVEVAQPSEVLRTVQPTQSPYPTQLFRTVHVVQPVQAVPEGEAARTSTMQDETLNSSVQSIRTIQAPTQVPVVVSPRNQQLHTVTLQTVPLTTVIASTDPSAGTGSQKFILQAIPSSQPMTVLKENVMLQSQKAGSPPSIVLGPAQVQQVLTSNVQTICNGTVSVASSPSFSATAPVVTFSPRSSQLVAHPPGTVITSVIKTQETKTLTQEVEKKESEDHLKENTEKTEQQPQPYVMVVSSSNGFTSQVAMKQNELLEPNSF
# ELF4, sequence (Q99607 whole entry): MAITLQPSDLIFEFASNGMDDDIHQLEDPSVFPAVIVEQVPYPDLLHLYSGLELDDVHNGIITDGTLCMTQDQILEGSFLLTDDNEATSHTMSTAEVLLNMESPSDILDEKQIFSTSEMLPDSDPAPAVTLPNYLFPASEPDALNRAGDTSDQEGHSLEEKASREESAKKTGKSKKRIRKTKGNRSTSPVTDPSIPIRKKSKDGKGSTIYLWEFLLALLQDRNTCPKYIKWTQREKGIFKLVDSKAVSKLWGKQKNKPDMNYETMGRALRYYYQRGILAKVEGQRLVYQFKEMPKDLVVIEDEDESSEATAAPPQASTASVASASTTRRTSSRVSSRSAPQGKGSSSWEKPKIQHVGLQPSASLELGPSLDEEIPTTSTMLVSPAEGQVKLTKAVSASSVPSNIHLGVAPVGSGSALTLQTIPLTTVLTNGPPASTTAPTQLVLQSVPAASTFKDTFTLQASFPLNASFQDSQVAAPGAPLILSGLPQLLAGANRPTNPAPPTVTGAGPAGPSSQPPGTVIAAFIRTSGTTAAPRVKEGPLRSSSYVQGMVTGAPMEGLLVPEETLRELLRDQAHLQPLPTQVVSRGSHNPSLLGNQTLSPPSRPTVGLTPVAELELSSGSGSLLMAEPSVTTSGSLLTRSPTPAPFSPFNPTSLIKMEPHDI
# ETV1, sequence (P50549 whole entry): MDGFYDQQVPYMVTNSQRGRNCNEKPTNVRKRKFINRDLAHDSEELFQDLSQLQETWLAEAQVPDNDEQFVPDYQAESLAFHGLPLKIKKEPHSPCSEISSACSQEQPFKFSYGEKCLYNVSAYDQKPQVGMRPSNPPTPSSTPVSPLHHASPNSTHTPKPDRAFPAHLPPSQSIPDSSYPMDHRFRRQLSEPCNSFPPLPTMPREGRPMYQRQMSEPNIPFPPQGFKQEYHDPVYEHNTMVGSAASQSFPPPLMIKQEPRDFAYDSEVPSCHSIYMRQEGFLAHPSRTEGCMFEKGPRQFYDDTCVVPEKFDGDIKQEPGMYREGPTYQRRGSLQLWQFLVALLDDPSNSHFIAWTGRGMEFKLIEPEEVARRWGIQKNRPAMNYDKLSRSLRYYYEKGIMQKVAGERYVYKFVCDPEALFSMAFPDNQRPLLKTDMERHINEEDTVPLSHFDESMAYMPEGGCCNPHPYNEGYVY
# ETV5, sequence (P41161 whole entry): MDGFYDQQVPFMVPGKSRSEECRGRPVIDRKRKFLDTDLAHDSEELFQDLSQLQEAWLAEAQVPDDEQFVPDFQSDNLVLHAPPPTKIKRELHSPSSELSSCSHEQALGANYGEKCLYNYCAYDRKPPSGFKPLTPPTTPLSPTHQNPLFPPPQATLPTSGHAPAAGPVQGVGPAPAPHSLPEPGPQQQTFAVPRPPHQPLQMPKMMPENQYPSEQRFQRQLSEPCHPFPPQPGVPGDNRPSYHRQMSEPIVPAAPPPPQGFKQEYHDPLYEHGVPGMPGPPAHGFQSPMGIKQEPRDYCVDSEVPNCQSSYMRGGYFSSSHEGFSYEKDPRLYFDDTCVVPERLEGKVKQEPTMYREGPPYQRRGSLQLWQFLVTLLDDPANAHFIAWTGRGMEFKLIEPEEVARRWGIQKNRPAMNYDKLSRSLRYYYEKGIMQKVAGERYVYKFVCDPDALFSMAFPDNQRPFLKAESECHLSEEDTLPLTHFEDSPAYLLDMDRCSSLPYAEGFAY
# CRX, sequence (O43186 whole entry): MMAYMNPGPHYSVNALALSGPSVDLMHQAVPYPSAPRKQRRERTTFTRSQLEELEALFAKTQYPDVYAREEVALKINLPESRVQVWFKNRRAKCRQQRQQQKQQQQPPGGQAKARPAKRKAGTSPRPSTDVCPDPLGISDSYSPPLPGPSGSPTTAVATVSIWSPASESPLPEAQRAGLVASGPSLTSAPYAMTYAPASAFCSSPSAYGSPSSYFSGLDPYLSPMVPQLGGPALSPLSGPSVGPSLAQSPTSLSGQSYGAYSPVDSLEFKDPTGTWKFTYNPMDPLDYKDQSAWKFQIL
# HSF1, sequence (Q00613 whole entry): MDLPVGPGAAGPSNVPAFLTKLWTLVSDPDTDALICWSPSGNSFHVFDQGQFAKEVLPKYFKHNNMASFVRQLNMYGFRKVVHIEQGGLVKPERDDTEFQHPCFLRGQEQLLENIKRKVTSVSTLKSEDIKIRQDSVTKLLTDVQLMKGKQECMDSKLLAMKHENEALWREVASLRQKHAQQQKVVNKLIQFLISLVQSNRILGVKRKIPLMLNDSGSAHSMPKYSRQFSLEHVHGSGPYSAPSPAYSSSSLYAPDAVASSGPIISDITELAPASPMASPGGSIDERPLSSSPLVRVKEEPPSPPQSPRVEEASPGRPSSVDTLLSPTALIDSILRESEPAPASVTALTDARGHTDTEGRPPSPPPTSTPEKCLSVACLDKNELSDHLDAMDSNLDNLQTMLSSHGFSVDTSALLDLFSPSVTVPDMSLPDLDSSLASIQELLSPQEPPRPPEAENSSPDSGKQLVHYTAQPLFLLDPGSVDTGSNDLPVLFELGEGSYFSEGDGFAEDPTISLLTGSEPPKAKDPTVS
sequence,measurement,setting,value
CCTTAC,binding signal,FLI1,"1.31 fold enrichment (6-mer frequency, TF over GST control)"
same,binding signal,ELK1,"1.35 fold enrichment (6-mer frequency, TF over GST control)"
same,binding signal,GABPA,"1.37 fold enrichment (6-mer frequency, TF over GST control)"
same,binding signal,ERG,"1.31 fold enrichment (6-mer frequency, TF over GST control)"
same,binding signal,ELF1,"1.34 fold enrichment (6-mer frequency, TF over GST control)"
same,binding signal,EHF,"1.28 fold enrichment (6-mer frequency, TF over GST control)"
same,binding signal,SPI1,"1.28 fold enrichment (6-mer frequency, TF over GST control)"
same,binding signal,SPIB,"1.33 fold enrichment (6-mer frequency, TF over GST control)"
same,binding signal,ELK3,"1.22 fold enrichment (6-mer frequency, TF over GST control)"
same,binding signal,FEV,"1.21 fold enrichment (6-mer frequency, TF over GST control)"
same,binding signal,ETV5,"1.36 fold enrichment (6-mer frequency, TF over GST control)"
same,binding signal,HSF1,"1.15 fold enrichment (6-mer frequency, TF over GST control)"
same,binding signal,SPIC,"1.22 fold enrichment (6-mer frequency, TF over GST control)"
same,binding signal,ELF4,"1.38 fold enrichment (6-mer frequency, TF over GST control)"
same,binding signal,ELK4,"1.13 fold enrichment (6-mer frequency, TF over GST control)"
same,binding signal,ETV2,"1.33 fold enrichment (6-mer frequency, TF over GST control)"
same,binding signal,ELF3,"1.34 fold enrichment (6-mer frequency, TF over GST control)"
same,binding signal,CRX,"1.17 fold enrichment (6-mer frequency, TF over GST control)"
same,binding signal,ETV1,"1.21 fold enrichment (6-mer frequency, TF over GST control)"
